Structures are written as SMILES.

This test is described as follows: qHTS profiling of inhibitors of Plasmodium falciparum (DD2) proliferation (acoustic dispense). Conditions: P. falciparum Dd2 in erythrocytes, SYBR Green DNA, 72 h; at 49.8 µM (top of the series) unless noted. The source says:
Plasmodium falciparum is a virulent malarial parasite that kills 1-2 million people worldwide each year. Transmitted by mosquitoes, the sporozoite form of the parasite enters the blood stream to infect hepatocytes, where they become merozoites that infect red blood cells (erythrocytes). Within erythrocytes, merozoites begin a […] cycle of growth and division, after which the parasite is released to infect new red blood cells. Gametocytes, which form within erythrocytes as well, circulate in the bloodstream and are ingested by the mosquito, thereby completing the life cycle. To profile malarial isolates for differential chemical responses and to identify inhibitors of malarial growth, an assay that measures P. falciparum growth and replication within erythrocytes was employed. This assay uses a DNA binding fluorescent dye (SYBR Green) to detect parasite DNA following cell lysis. Because mature erythrocytes lack DNA, only Plasmodium-derived DNA is detected.
The SYBR Green viability assay was adapted from a method described previously (Plouffe et al., 2008). For screening 3 ul culture medium was dispensed into 1536 well black clear bottom plates (Aurora Biotechnologies) using a Multidrop Combi (Thermo Fisher Scientific Inc.), 23 nL of compounds in DMSO were added by an acoustic dispenser (EDC Biosystems), and 5 ul of erythrocytes infected with P. falciparum (0.3% parasitemia, 2.5% hematocrit final concentration) were added. The plates were incubated at 37 C in a humidified incubator in 5% CO2 for 72 h, and 2 ul lysis buffer (20 mM Tris HCl, 10 mM EDTA, 0.16% saponin, 1.6% triton X, 10X SYBR Green I supplied as 10,000X […] by Invitrogen) was added to each well. The plates were mixed for 25 sec with gentle shaking and incubated overnight at room temperature in the dark. The following morning, fluorescence intensity at 485(14) nm excitation and 535(25) nm emission wavelengths was measured on an EnVision (Perkin Elmer) plate reader. Plate reads were normalized relative to the control inhibitor (0.29 uM artemisinin) and vehicle (DMSO) wells present on each plate and then corrected by an algorithm using vehicle-only control plates at the beginning and end of the compound plate stack.
A general note: In qHTS, concentration-response curves come from the screen itself.
In the case of `C[C@]12O[C@H](C[C@@]1(O)C(=O)O)n1c3ccccc3c3c4c(c5c6ccccc6n2c5c31)CNC4=O`, the parasite growth, lower = inhibition amounted to 5.95% [at 4.15 µM].

Consider `COC(=O)[C@@]1(OC)C[C@@H]2O[C@@]1(C)n1c3ccccc3c3c4c(c5c6ccccc6n2c5c31)C(=O)N(C)C4`, for which the parasite growth, lower = inhibition is 13.1% [at 16.5 µM].

`O=C(C[C@@H]1NCCC[C@@H]1O)Cn1cnc2ccccc2c1=O`: the parasite growth, lower = inhibition is -0.505%.

For `CO[C@H]1CCC(O[C@H]2C[C@H]([C@]3(C)CC[C@]4(C[C@H](O)[C@@H](C)[C@@H]([C@@H](C)C=C(C)C(=O)[C@H](C)C[C@H](C)C(=O)O)O4)O3)O[C@]3(O[C@@H]([C@H]4O[C@@](O)(CO)[C@H](C)C[C@H]4C)C[C@H]3C)[C@H]2C)O[C@H]1C` (some centres not stated), the parasite growth, lower = inhibition stood at 104%.

With `O=c1[nH]c2ccc(Cl)cc2c(N[C@@H]2CN3CCC2CC3)c1-c1nc2ccccc2[nH]1`, the parasite growth, lower = inhibition is 0.0567%.

On to `CC(C)(N)CNC(=O)CC1CCC2(CC1)OOC1(O2)C2CC3CC(C2)CC1C3` (configuration not stated), for which the parasite growth, lower = inhibition is -0.141%.

In the case of `C[C@H]1CCCC=CC2C[C@H](O)C[C@@H]2[C@H](O)C=CC(=O)O1` (some centres not stated), the parasite growth, lower = inhibition was -0.172%.

Turning to `C[C@@H]1C[C@@H]([C@H](O)CC2CC(=O)NC(=O)C2)C(=O)[C@@H](C)C1`, the parasite growth, lower = inhibition was determined as 0.0707%.

Regarding `CC(=O)N(O)CCCP(=O)(O)O`, the parasite growth, lower = inhibition was determined as 4.17%.

As for `OB1OCc2cc(F)ccc21`, the parasite growth, lower = inhibition was found to be 88.5%.

As to `CN1C(=O)C[C@H](C(=O)N[C@@H](Cc2cnc[nH]2)C(=O)N2CCC[C@@H]2C(N)=O)NC1=O`, the parasite growth, lower = inhibition was found to be 82%.

As for `CC=C(C)C(=O)N[C@@H](c1ccccc1)[C@@H](O)C(=O)O[C@H]1C[C@@]2(O)[C@@H](OC(=O)c3ccccc3)[C@@H]3[C@]4(OC(C)=O)CO[C@@H]4C[C@H](O)[C@@]3(C)C(=O)[C@H](OC(C)=O)C(=C1C)C2(C)C`, the parasite growth, lower = inhibition is 4.37%.

Regarding `CC=C1C2C=C(C)CC1(N)c1ccc(=O)[nH]c1C2` (configuration not stated), the parasite growth, lower = inhibition was found to be 97.1%.

For `CC(=O)Nc1nnc(S(N)(=O)=O)s1`, the parasite growth, lower = inhibition was found to be 91%.

As to `CC(=Cc1csc(C)n1)[C@@H]1C[C@H]2O[C@@H]2CCC[C@H](C)[C@@H](O)[C@@H](C)C(=O)C(C)(C)[C@@H](O)CC(=O)O1`, the parasite growth, lower = inhibition was 3%.

As to `COC1=CC(C)=C[C@@H](C)[C@@H](O)[C@@H](C)CC(C)=CC=C[C@H](OC)[C@H]([C@@H](C)[C@@H](O)[C@H](C)[C@@]2(O)C[C@@H](O)[C@H](C)[C@@H](C(C)C)O2)OC1=O`, the parasite growth, lower = inhibition was 0.538%.

Consider `CC1=C(O)C(=O)C=C2C1=CC=C1[C@@]2(C)CC[C@@]2(C)[C@@H]3C[C@](C)(C(=O)O)CC[C@]3(C)CC[C@]12C`, for which the parasite growth, lower = inhibition was found to be 3.33%.

Values taken from PubChem BioAssay AID743365 (National Center for Advancing Translational Sciences (NCATS), 2014).
